Data reported in ChEMBL document CHEMBL1157539, “Thousands of chemical starting points for antimalarial lead identification” (Nature, 2010).

Assays:
Format in all cases: functional
Plasmodium falciparum [1] = assay: GSK_TCMDC: Inhibition of Plasmodium falciparum 3D7 in whole red blood cells, using parasite LDH activity as an index of growth. Test compounds present at 2uM
Plasmodium falciparum [2] = assay: GSK_TCMDC: Inhibition of Plasmodium falciparum Dd2 in whole red blood cells, using parasite LDH activity as an index of growth. Test compounds present at 2uM
HepG2 = assay: GSK_TCMDC: Percent inhibition of human HepG2 cell line. Test compounds present at 10uM.

Row | SMILES | Inhibition (Plasmodium falciparum [1]) [%] | Inhibition (Plasmodium falciparum [2]) [%] | Inhibition (HepG2) [%]
1 | O=C(O)C(F)(F)F.O=S(=O)(NCCN1CCCC1)c1ccc(-c2ccc(CNCc3ccc(F)cc3)cc2)s1 | 100 | 44 | 42
2 | C=CCn1c(SCC(=O)Nc2cc(C)ccc2OC)nc2sc(C)cc2c1=O | 100 | 86 | 6
3 | Cc1cc2cc(-c3ccc(CN)cc3)ccc2nc1N | 92 | 8 | 18
4 | COc1ccc2c(NN=Cc3ccncc3)ccnc2c1 | 95 | 6 | 0
5 | O=C(c1ccco1)N1CCN(c2nc(-c3ccc(Cl)cc3)nc3ccccc23)CC1 | 96 | 91 | 13
6 | Cc1ccc(Nc2ccnc3cc(-c4nccs4)ccc23)cc1C(O)c1ccccc1.Cl (configuration not stated) | 85 | 83 | 23
7 | Nc1nc(N)c2c(Oc3cccnc3)cccc2n1 | 93 | 0 | 65
8 | O=C(Nc1ccc(OC2CCN(Cc3ccc(F)cc3)CC2)c(Cl)c1)c1cccs1.O=C(O)C(F)(F)F | 95 | 96 | 7
9 | COc1ccc(-c2ccc(NC(=O)c3ccc(C#N)cc3)cc2)cc1CN1CCCC1.O=C(O)C(F)(F)F | 95 | 51 | 40
10 | Cc1cc2c(cc1C(F)(F)F)N(C(=O)Nc1cnc(OCCN(C)C)c(C(F)(F)F)c1)CC2 | 88 | 25 | 28
11 | CN1CCN(c2cc3c(cc2Cl)CCN3C(=O)Cc2ccc(NC(=O)Nc3cccc4ccccc34)cc2)CC1 | 92 | 18 | 12
12 | COc1ccc(NC(=O)Nc2cccc(-c3cccc(-c4nc5ccccc5[nH]4)c3)c2)cc1 | 100 | 41 | 41
13 | Cc1ccc(Oc2cnn(C)c(=O)c2Nc2cccc(C(=O)NCCc3ccccn3)c2)c(C)c1 | 94 | 94 | 0
14 | COc1ccc2ncc(Cl)c(CCN3CCC(NCc4ccc5c(n4)NC(=O)CS5)CC3)c2c1.Cl | 100 | 34 | 26
15 | CC(C)(C)C1CCc2nc(N)nc(N)c2C1.Cl (configuration not stated) | 94 | 38 | 69
16 | COc1ccc2nccc([C@@H](O)CN3CCC(NCc4cc5cc(C)ccc5s4)CC3)c2c1.O=C(O)C(=O)O | 92 | 74 | 13
17 | CC(C)C[C@@H](CNC[C@H](CC(C)C)NC(=O)OC(C)(C)C)NC(=O)OC(C)(C)C | 88 | 58 | 4
18 | C=CCn1c(SCc2c(C)noc2C)nc2scc(-c3cccs3)c2c1=O | 88 | 34 | 13
19 | Cl.Nc1c2ccccc2nc2cc([N+](=O)[O-])ccc12 | 98 | 26 | 92
20 | Nc1cc(/C=C/c2ccc([N+](=O)[O-])s2)nc2ccccc12 | 98 | 48 | 89
21 | CS(=O)(=O)c1ccc(CNCc2ccc(-c3ccc(-c4nc5cc(C(F)(F)F)ccc5[nH]4)s3)cc2)cc1.O=C(O)C(F)(F)F | 100 | 98 | 49
22 | COc1ccc(-c2cccc(NC(=O)c3cccc(Cl)c3)c2)cc1CN1CCNCC1.O=C(O)C(F)(F)F | 100 | 52 | 29
23 | COc1ccc2nccc([C@@H](O)CN3CCC(NC(=O)/C=C/c4ccc5ccccc5n4)CC3)c2c1 | 91 | 9 | 12
24 | C#CCOc1ccccc1CN1CCC(N2CCc3cc(NC(=O)c4cc(C)on4)ccc32)C1 (configuration not stated) | 95 | 94 | 16
25 | O=C(O)C(=O)O.Oc1ccccc1CN1CCN(C(c2ccccc2)c2ccccc2)CC1 | 98 | 90 | 0
26 | Br.Cc1ccnc(Nc2nc(-c3ccccn3)cs2)c1 | 100 | 87 | 45
27 | Br.CC(C)(C)c1ccccc1OCCCON1C(=N)N=C(N)NC1(C)C | 95 | 98 | 63
28 | CN1CCC[C@H]1COc1ccc(CN2CC[C@H](NC(=O)c3ccc(Cl)c(Cl)c3)C2)c2ccccc12.O=C(O)C(F)(F)F | 100 | 98 | 47
29 | CCN(CCCN1CCCCC1)c1cc(C)nc(Nc2ccc(C)cc2C(F)(F)F)n1.O=C(O)C(F)(F)F | 100 | 35 | 23
